# Experimental data from PubChem BioAssay AID493170 (National Center for Advancing Translational Sciences (NCATS), 2011).
# Inconclusive results are not listed. A call without a number means that no potency is given here. Active and inactive are the calls of the source. Calls come from the whole dose curve; as a rule, active = well fitted inhibition curve with a large enough effect; inconclusive = small, poorly fitted or top-dose-only effect, or effect the other way; inactive = flat fitted curve, though single readings scatter.
# Target: Ubiquitin carboxyl-terminal hydrolase 2 (Homo sapiens) (UniProt O75604)
# Sequence (O75604 whole entry, looked up): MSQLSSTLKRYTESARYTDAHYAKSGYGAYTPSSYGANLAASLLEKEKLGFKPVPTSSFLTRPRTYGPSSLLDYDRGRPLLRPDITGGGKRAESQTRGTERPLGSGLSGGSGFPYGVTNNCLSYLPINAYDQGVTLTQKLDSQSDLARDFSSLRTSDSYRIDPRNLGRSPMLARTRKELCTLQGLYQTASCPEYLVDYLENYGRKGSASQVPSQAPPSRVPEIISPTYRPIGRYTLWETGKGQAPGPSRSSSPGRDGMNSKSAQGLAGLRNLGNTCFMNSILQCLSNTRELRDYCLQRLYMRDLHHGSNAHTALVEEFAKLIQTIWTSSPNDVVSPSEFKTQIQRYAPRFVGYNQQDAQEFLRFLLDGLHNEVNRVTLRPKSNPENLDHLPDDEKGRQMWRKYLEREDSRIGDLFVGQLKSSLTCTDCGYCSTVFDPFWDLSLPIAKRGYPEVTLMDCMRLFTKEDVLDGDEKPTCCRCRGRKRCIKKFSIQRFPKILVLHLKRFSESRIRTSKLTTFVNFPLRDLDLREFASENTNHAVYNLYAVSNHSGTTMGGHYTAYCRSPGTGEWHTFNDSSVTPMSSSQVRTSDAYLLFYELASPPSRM
# Experiment: Ub-rhodamine 110 based assay for inhibitors Ubiquitin-specific Protease USP2a; note: nearly all actives have a fitted effect of over 50% in size
# Details: USP2a Ub-rhodamine110 cleavage, fluorescence; series mostly up to 38.3 µM
# Outline: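 Kinetic fluorescence (485/531 nm) read each minute over 7 min after adding Ub-Rhod110 (150 nM final) to USP2a (5 nM final). The enzyme had 30 min RT exposure to compounds beforehand in Tris pH 8.0 buffer with CaCl2, CHAPS and beta-ME.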
# Potency is the fitted concentration of half-maximal effect.
row,Structure (SMILES),Potency
1,C=C1c2c(Cl)ccc(O)c2C(O)=C2C(=O)[C@]3(O)C(O)=C(C(N)=O)C(=O)[C@@H](N(C)C)[C@@H]3[C@@H](O)C12 (stereo not given in full),6.31 µM (active)
2,Cc1noc(/C=C/c2ccco2)c1S(=O)(=O)N1CCC(C(=O)N2CCc3ccccc3C2)CC1,7.94 µM (active)
3,COc1cc(NC(=O)COC(=O)CSc2ccccc2F)c(C)cc1[N+](=O)[O-],inactive
4,O=C(CSc1nnc(SCc2ccccc2)s1)N/N=C/c1c[nH]c2ccccc12,10 µM (active)
5,Cc1ccc(C2=[N+]([O-])C(C)N(O)C2(C)C)o1 (stereo not given),inactive
6,O=C(COc1ccccc1)N1CCN(C(=O)Cc2ccccc2)CC1,inactive
7,CC1=NN(c2ccc(C)cc2)C(=O)/C1=C/c1ccc(-c2cc([N+](=O)[O-])ccc2O)o1,10 µM (active)
8,CCOc1ccc(Cn2nnc(C(=O)NCc3ccccc3)c2N)cc1,inactive
9,Cc1cc(SCC(=O)Nc2ccccc2)nc(C)n1,inactive
10,CCCCCCCCCCOC(=O)Cn1c(COc2ccccc2)[n+](C)c2ccccc21,inactive
11,O=C(Nc1nnc(SCCC2OCCO2)s1)C1CC(=O)N(c2ccc(F)cc2)C1 (stereo not given),7.94 µM (active)
12,CCC(C)NC(=O)C1CN(S(=O)(=O)c2ccccc2)CCN1S(=O)(=O)c1ccccc1 (stereo not given),inactive
13,O=C(NCCN1C(=O)CSC1=O)C1CC(=O)N(c2ccccc2)C1 (stereo not given),inactive
14,CNc1cccccc1=S,10 µM (active)
15,CCC(C)NC(=O)CSC1=Nc2ccccc2C2=NC(c3ccccc3)C(=O)N12 (stereo not given),inactive
16,Cc1noc(/C=C/NCc2cccnc2)c1S(=O)(=O)N(C)CC(=O)N1CCc2ccccc21,inactive
17,O=C(Nc1cccc(-c2nn[nH]n2)c1)c1ccc(Br)s1,inactive
18,N#Cc1cccc(C(=O)N(CCc2ccccc2)Cc2cccs2)c1,inactive
19,O=C(O)CCn1c(C2CCCCC2)nc2ccccc21,inactive
20,O=C(NCCCN1CCCC1=O)c1cccc(N2CCCC2=O)c1,inactive

row,Structure (SMILES),Potency
1,Cc1cc(NC(=O)CN2C(=O)NC3(CCCCC3C)C2=O)no1 (stereo not given),inactive
2,O=C(OCC(=O)N1CCCCC1)c1cc2ccccc2cc1O,inactive
3,O=C(c1ccccc1N(Cc1ccccc1)S(=O)(=O)c1ccccc1)N1CCOCC1,inactive
4,O=C(Nc1ccccc1)Nc1snnc1C(=O)Nc1cccc(O)c1,10 µM (active)
5,CCC1=[N+](CC(=O)c2ccc(Br)cc2)CCn2c(C)ccc21,inactive
6,CCn1c(SCC(=O)NCCc2ccccc2)nnc1-c1cccs1,inactive
7,COc1ccc(-c2nc(C#N)c(NCC3CCCO3)o2)cc1OC (stereo not given),inactive
8,Cc1ccc(N=C2NC(=O)/C(=C/C=C/c3ccco3)S2)cc1,7.08 µM (active)
9,COc1cc(OC)cc(-c2c(C#Cc3ccsc3)c3cc(-c4ccc(OC)c(F)c4)ccc3n2C)c1,inactive
10,COc1ccc(C2CC(=O)N3CN(c4ccccc4F)CSC3=C2C#N)cc1OC (stereo not given),inactive
11,CC(OC(=O)c1nsc(Cl)c1Cl)C(=O)NCc1ccco1 (stereo not given),inactive
12,Cc1cccc(OCC(=O)Nc2ccc(N3CCCC3)cc2)c1C,11.2 µM (active)
13,CCOC(=O)c1c(NC(C)=O)sc2c1CCCNC2=O,inactive
14,O=C(CCSCc1ccc(Cl)cc1)NCCc1ccccc1,inactive
15,CCOC(=O)COc1ccccc1/C=N/O,inactive
16,CCn1c(COc2ccc(C)cc2)nnc1SCC(=O)Nc1ccc2c(c1)OCCO2,inactive
17,CC(C)(C)[C@H]1COC(=O)[C@@H](Cc2ccc(F)cc2)C/C=C\C[C@@H](CC(=O)N[C@H](CO)Cc2ccccc2)C(=O)N1,inactive
18,Cc1cc(-c2csc(NCc3ccccc3)n2)c(C)n1C,8.91 µM (active)
19,CCCn1c(C)cc(C)c(C#N)c1=O,inactive
20,CCCCn1c(SCC(=O)N2CCC(C)CC2)nc2cc(S(N)(=O)=O)ccc21,inactive
